Bioassay records deposited in PubChem BioAssay by Sanford-Burnham Center for Chemical Genomics.
A selection: hits, their analogues and other compounds. The true share with any hit is near 4%.
TROY signal inh = TROY signaling inhibition; Q293 LMP1-TROYcd NF-kB luciferase reporter, 4 h; inhibition, % at 10 µM; actives 0.98% (n = 360,000);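 active = compounds whose plate-normalised and pattern-corrected inhibition of the luciferase reporter signal at the single screening dose is 50% or more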
CF NFkB block = inhibitors of cystic fibrosis induced NF-kB. KKLEB NF-kB-GFP reporter, PAF-induced, GFP fluorescence overnight. AID 588850. actives 0.86% (n = 360,000). inhibition, % at 5 µM;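 active = at least 50% inhibition at 5 µM, scaled per plate between neutral and stimulator controls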;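 note: PAF is a Pseudomonas aeruginosa culture filtrate used as stimulus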
TWEAK Fn14 block = inhibitors of TWEAK-Fn14 interaction signaling; TWEAK-stimulated Fn14 reporter cells, luciferase luminescence, 8 h; inhibition, % at 10 µM; actives 2% (n = 360,000); AID 1159606; in the data active = inhibition above about 50%
HIF-2a block = blocks HIF-2a reporter activity; actives 0.72% (n = 360,000); 786-0 RCC cells HIF-2a reporter, luciferase luminescence, overnight; inhibition, % at 18.8 µM;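 active = inhibition of the luminescence signal of 40% or more relative to plate controls, in a single-dose primary screen at 18.75 µM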
KKLEB tox = reduces viability of KKLEB cystic fibrosis airway cells; activity change (cytotoxicity), % at 5 µM; KKLEB CF airway cells viability, ATPlite luminescence, overnight; stronger effect = lower value; cells stimulated with P. aeruginosa culture filtrate; actives 0.36% (n = 360,000);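 active = corrected activity change at or below -50% at 5 µM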
Peg3 promoter = Peg3 promoter activity inhibition; HeLa PEG-Prom luciferase reporter, luminescence, overnight; inhibition, % at 20 µM; actives 1.7% (n = 360,000);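 active = inhibition of at least 50% at 20 µM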
Large screens that a line does not name were inactive.

N#CC(C#N)=Cc1ccc(O)c(O)c1	none
CCN(CC)C(=O)c1ccc(NC(=S)NC(=O)CCc2ccccc2)cc1	none
CC1CN=C(Nc2cccc3ccccc23)S1 (stereo not drawn)	TROY signal inh 53
CN1CCN(Cc2ccc3ccccc3c2)CC1	none
COc1ccccc1N1CCN(CCc2c[nH]c3cc4c(cc23)OCO4)CC1	none
COc1ccc2c(c1)/C(=C/c1cnc[nH]1)C(=O)N2	CF NFkB block 54, Peg3 promoter 100
CC(=O)OC1CCC2(C)C(CCC3C2CC(=O)C2(C)C3CC(N3CC3)C2C(C)=O)C1 (stereo not drawn)	none
Oc1ccc2c3c1OC1c4[nH]c5ccccc5c4C[C@@]4(O)C(C2)N(CC2CC2)CC[C@]314 (stereo partly drawn)	none
Cc1ccccc1-n1c(C)nc2ccsc2c1=O	TWEAK Fn14 block 55.0
CC(C)N=C(NC(C)C)N1CC1	none
N#CCCCCC#N	none
Oc1cc(Cl)c(Cl)c(Cl)c1Cl	TROY signal inh 54
O=C1C=C(N2CC2)c2ccccc2C1=O	CF NFkB block 60
CCC(c1nnnn1C1CCCC1)N1CCC2(CC1)C(=O)NCN2c1ccccc1 (stereo not drawn)	none
COP(=S)(OC)SCN1C(=O)c2ccccc2C1=O	none
Nc1ccccc1C(=O)OCCOc1ccccc1	TWEAK Fn14 block 67.0
COc1ccc(OC(=O)N(C)C[C@@H]2OCc3ccccc3-c3c(n(C)c4ccccc34)C(=O)N([C@H](C)CO)C[C@@H]2C)cc1	none
CN1OC[C@@H]2CN[C@H](c3ccc(Br)cc3)C[C@@H]21	none
CCOC(=O)[C@]12Cc3cc(Cl)ccc3[C@H]1N(Cc1ccccc1)C(=O)c1cc(OC)ccc12	TWEAK Fn14 block 52 (no result: CF NFkB block, KKLEB tox, Peg3 promoter)
CC(C)(C)c1cc(C=C(C#N)C#N)cc(C(C)(C)C)c1O	TROY signal inh 57, TWEAK Fn14 block 73, Peg3 promoter 56
COc1cc(/C=C/c2nc3ccccc3c(=O)n2-c2cccc(O)c2)ccc1O	none
Fc1cccc(-c2ccc3c(c2)CN(C(=S)NCCc2ccccc2)Cc2cnnn2-3)c1	none
CCN(CC)P(=O)(/C=C(\Cl)c1ccccc1)/C=C(\Cl)c1ccccc1	none
CCOC(=O)[C@]12Cc3cc(OC)ccc3[C@H]1N(Cc1ccccc1)C(=O)c1cc(OC)ccc12	none (no result: CF NFkB block, KKLEB tox, Peg3 promoter)
CCOC(=O)CNC(=O)N1Cc2ccccc2-n2nncc2C1	none
C[C@]12CCC3C(CCC4=CC(O)CC[C@@]43/C=N/O)C1(O)CCC2C1=CC(=O)OC1 (stereo partly drawn)	CF NFkB block 80.7, TWEAK Fn14 block 83.9, KKLEB tox -62.5, Peg3 promoter 104.9
CCc1ccc(CNCCc2ccc(F)cc2)cc1	none
O=c1oc2ccccc2c(O)c1[C@H]1c2ccc(O)cc2Oc2c1c(=O)oc1ccccc21	TROY signal inh 65.1
CCC1(CCC(C)C)C(=O)NC(=O)N(c2ccccc2)C1=O (stereo not drawn)	none (no result: CF NFkB block, KKLEB tox, Peg3 promoter)
CC1OC(OC2C(O)CC(OC3C(O)CC(OC4CCC5(C)C(CCC6C5CCC5(C)C(C7=CC(=O)OC7)C(O)CC65O)C4)OC3C)OC2C)CC(O)C1O (stereo not drawn)	CF NFkB block 69.7, TWEAK Fn14 block 81.2, HIF-2a block 72.1, KKLEB tox -53.9, Peg3 promoter 107.3
CC(Cc1ccccc1)NC(=O)NC(C)Cc1ccccc1 (stereo not drawn)	none
O=C1NCN(c2ccccc2)C12CCN(C(c1cccs1)c1nnnn1-c1ccc3c(c1)OCCO3)CC2 (stereo not drawn)	none
COC(=O)C1=Nc2ccccc2/C1=C\c1c(O)n(-c2cc(OC)ccc2OC)c(=O)[nH]c1=O	TWEAK Fn14 block 60
O=C1NC(=O)C2(Cc3ccccc3N3CCCC32)C(=O)N1c1cccc(Cl)c1 (stereo not drawn)	none
CC(C)(C)C(=O)N1Cc2cnnn2-c2ccccc2C1C#N (stereo not drawn)	none
c1ccc(-c2[nH]c(-c3ccccc3)[n+](CC3CO3)c2-c2ccccc2)cc1 (stereo not drawn)	TWEAK Fn14 block 80
CC(=O)NC(C)Cc1ccccc1 (stereo not drawn)	TWEAK Fn14 block 81 (no result: TROY signal inh)
Cc1ccc(CN2C(=O)NC(=O)C3(Cc4c(nc5ccccn5c4=O)N4CCCCCC43)C2=O)cc1 (stereo not drawn)	TROY signal inh 87
COc1cc(/C=C/c2nc3ccccc3c(=O)n2-c2ccccc2O)ccc1O	TWEAK Fn14 block 56
NC(=O)c1ccc(N)nc1	CF NFkB block 78, KKLEB tox -91
CCOC(=O)[C@]12Cc3cc4ccccc4cc3[C@H]1N(Cc1ccccc1)C(=O)c1cc(OC)ccc12	TWEAK Fn14 block 56 (no result: CF NFkB block, KKLEB tox, Peg3 promoter)
CCC1C2Cc3ccc(O)cc3C1(CC)CCN2C (stereo not drawn)	none
Cc1[nH]n(-c2ccccc2)c(=O)c1C(c1ccc([N+](=O)[O-])cc1)c1c(C)[nH]n(-c2ccccc2)c1=O	CF NFkB block 55
CCCCCCOc1ccc(CN2CCN(C)CC2)cc1	TROY signal inh 65, TWEAK Fn14 block 61
Cc1ccc(NC(=O)c2ncn(CCCNCCN3CCOCC3)n2)cc1C	TWEAK Fn14 block 70.4
N#CC1=C(N)Oc2c(c(=O)oc3ccccc23)C1c1ccc([N+](=O)[O-])o1 (stereo not drawn)	none
CCOC(=O)[C@]12Cc3cc4ccccc4cc3[C@H]1N(Cc1ccccc1)C(=O)c1ccccc12	TWEAK Fn14 block 68 (no result: CF NFkB block, KKLEB tox, Peg3 promoter)
COP(=O)(OC)/C(C=O)=N/Nc1ccc([N+](=O)[O-])cc1	none
C=CCn1c(O)c(C(C)=NCc2cc(OC)cc(OC)c2)c(=O)[nH]c1=O	Peg3 promoter 53.8
CCC(C)NC(=O)c1c(N)n(Cc2ccc3c(c2)OCO3)c2nc3ccccc3nc12 (stereo not drawn)	TROY signal inh 57
C=CCn1c(O)c(C(C)=NCc2cccnc2)c(=O)[nH]c1=O	none
COC1C(OC(=O)c2ccc(C)[nH]2)C(O)C(Oc2ccc3c(O)c(NC(=O)c4ccc(O)c(CC=C(C)C)c4)c(=O)oc3c2Cl)OC1(C)C (stereo not drawn)	TROY signal inh 54.9
CCOC(=O)[C@]12Cc3cc(OC)ccc3[C@H]1N(C1CCCCC1)C(=O)c1ccccc12	TWEAK Fn14 block 66 (no result: CF NFkB block, KKLEB tox, Peg3 promoter)
O=C1NC2C(=CC(O)C(O)C2O)c2cc3c(cc21)OCO3 (stereo not drawn)	TROY signal inh 79, CF NFkB block 78, TWEAK Fn14 block 100, Peg3 promoter 98
CC1=CP(=O)(Oc2ccc([N+](=O)[O-])cc2)CC1 (stereo not drawn)	none
CCC(=O)[C@@H](C)[C@@H](O)[C@H](C)C[C@@H](C)C1OC(=O)C[C@@]2(O)CC=C(C)C(O2)C(C)=CCCC[C@H](O[C@H]2C[C@@H](OC(N)=O)[C@H](O)[C@@H](C)O2)C=C[C@H](C)C[C@H]1C (stereo partly drawn)	TWEAK Fn14 block 89 (no result: CF NFkB block, KKLEB tox, Peg3 promoter)
Oc1cc(Cl)c(Cl)c(Cl)c1	TROY signal inh 55
